About 2,200 (0.71%) of roughly 310,000 compounds showed an effect of 50% or more. The effect is printed as a negative number. The sample as a whole holds a higher share of strong results than the screen did.

Sequence of human ether-à-go-go-related gene (hERG) potassium channel (Q12809 whole entry, looked up): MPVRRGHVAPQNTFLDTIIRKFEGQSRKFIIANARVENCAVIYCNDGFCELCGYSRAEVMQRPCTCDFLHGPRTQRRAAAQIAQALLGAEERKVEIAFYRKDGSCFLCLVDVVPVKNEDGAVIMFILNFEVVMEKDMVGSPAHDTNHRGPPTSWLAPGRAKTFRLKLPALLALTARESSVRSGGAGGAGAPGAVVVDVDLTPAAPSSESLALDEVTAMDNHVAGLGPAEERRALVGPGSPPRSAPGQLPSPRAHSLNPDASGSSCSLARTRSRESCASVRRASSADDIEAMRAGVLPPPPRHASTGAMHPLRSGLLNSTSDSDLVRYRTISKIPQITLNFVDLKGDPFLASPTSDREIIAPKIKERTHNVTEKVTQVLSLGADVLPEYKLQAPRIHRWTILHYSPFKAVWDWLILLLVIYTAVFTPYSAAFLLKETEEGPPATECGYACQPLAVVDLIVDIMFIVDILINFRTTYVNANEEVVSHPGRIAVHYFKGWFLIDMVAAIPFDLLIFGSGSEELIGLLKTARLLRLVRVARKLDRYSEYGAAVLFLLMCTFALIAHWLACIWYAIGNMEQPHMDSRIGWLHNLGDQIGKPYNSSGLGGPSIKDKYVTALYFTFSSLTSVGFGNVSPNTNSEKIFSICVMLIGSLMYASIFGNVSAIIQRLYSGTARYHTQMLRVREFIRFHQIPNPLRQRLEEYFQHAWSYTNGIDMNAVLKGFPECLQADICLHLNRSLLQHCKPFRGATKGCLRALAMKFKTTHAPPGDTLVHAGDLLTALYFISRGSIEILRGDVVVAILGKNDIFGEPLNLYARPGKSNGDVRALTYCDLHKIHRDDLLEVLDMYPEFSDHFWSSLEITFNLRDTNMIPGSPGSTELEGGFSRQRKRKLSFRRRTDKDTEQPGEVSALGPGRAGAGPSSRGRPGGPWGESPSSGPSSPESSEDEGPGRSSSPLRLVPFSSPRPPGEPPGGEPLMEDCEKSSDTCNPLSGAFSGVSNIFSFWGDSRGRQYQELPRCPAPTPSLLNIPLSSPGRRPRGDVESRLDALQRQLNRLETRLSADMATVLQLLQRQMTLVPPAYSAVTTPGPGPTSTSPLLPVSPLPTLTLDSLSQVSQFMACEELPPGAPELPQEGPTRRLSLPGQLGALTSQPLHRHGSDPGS

This test concerns the target human ether-à-go-go-related gene (hERG) potassium channel (human, UniProt Q12809). The experiment in a line: primary screen, population patch clamp on CHO cells stably expressing hERG; higher = less effect of the substance.
For `O=C(CN1CCN(C(=O)C2CCC2)CC1)Nc1ccc(F)cc1`, the “hERG current change (%, negative = inhibition) at 1uM” value was -27.3%. Regarding `COc1ccc(/C=C(/NC(=O)c2ccccc2)C(=O)NCCCn2ccnc2)cc1OC`, the “hERG current change (%, negative = inhibition) at 1uM” value is 15.3%.

With `CC(C)CC(=O)C1CCCN(C(=O)c2ccc3oc(Cc4ccccc4)nc3c2)C1` (stereo not drawn), the “hERG current change (%, negative = inhibition) at 1uM” value is recorded as 11.9%.

Consider `CCOc1ccc2nc(N3CCC(C(=O)N4CCN(c5ccccn5)CC4)CC3)sc2c1`, for which the “hERG current change (%, negative = inhibition) at 1uM” value came to -17.4%.

Consider `O=C1NC(=O)C(CCc2ccncc2)(CCc2ccncc2)C(=O)N1C1CCCCC1`, for which the “hERG current change (%, negative = inhibition) at 1uM” value was -69.7%.

On to `N#Cc1c(N)n(CCOC(=O)c2cccc([N+](=O)[O-])c2)c2nc3ccccc3nc12`, for which the “hERG current change (%, negative = inhibition) at 1uM” value came out at 13.1%. Take `Cc1cc(Br)ccc1OCCN1CCCC1.O=C(O)C(=O)O`: the “hERG current change (%, negative = inhibition) at 1uM” value came to -7.85%. As to `CCOC(=O)N1CCN(C(=O)/C(=C/c2cccc3ccccc23)NC(=O)c2ccc(OC)cc2)CC1`, the “hERG current change (%, negative = inhibition) at 1uM” value worked out at -10.5%. The figure for `Cc1ccc(Cn2c(=N)n(CC(O)COc3ccccc3)c3ccccc32)cc1.Cl` (stereo not drawn) is -36.1%; for `COc1cc(CN2CCN(c3cccc(C)c3C)CC2)cc(Br)c1O` it is 1.25%. As to `COc1ccc(CC(=O)OCC(=O)N2CCCc3ccccc32)cc1`, the “hERG current change (%, negative = inhibition) at 1uM” value is 7.67%. With `O=C(NCCCn1ccnc1)/C(=C\c1ccco1)NC(=O)c1ccco1`, the “hERG current change (%, negative = inhibition) at 1uM” value is on record as -10.8%. Turning to `COc1ccc(CCNC(=O)c2c(C)nc3ccccn23)cc1`, the “hERG current change (%, negative = inhibition) at 1uM” value was 4.94%. As for `COC(=O)C(CCCCNC(=O)c1ccc([N+](=O)[O-])cc1)NC(=O)c1ccc([N+](=O)[O-])cc1` (stereo not drawn), the “hERG current change (%, negative = inhibition) at 1uM” value is listed as -84.2%. With `O=C(OCCN1C(=O)c2ccccc2C1=O)c1cccs1`, the “hERG current change (%, negative = inhibition) at 1uM” value was 11.9%.

Consider `CCN(CC)S(=O)(=O)c1ccc(S(=O)(=O)N2CCN(CCC#N)CC2)cc1`, for which the “hERG current change (%, negative = inhibition) at 1uM” value is on record as 8.96%.

Regarding `CC(C)NC(=O)C1CCN(C2CCN(C(=O)c3cc4c(s3)CCCCC4)CC2)CC1`, the “hERG current change (%, negative = inhibition) at 1uM” value is recorded as 6.33%. As for `Cc1ccc(S(=O)(=O)Nc2ccc(C(=O)NCc3cccnc3)cc2)cc1`, the figure is 10.9%. Consider `CC(C)Cc1cc(C(=O)O)n[nH]1`, for which the “hERG current change (%, negative = inhibition) at 1uM” value worked out at 5.43%. As for `Cc1ccc2c(CN3CCN(CCO)CC3)cc(=O)oc2c1`, the figure is -52.1%.

Regarding `CC[n+]1c(/C=C/Nc2ccccc2)oc2ccccc21.[I-]`, the “hERG current change (%, negative = inhibition) at 1uM” value is -64.9%. As for `O=C(COC(=O)c1ncc(Cl)c(Cl)c1Cl)NC1CCS(=O)(=O)C1` (stereo not drawn), the “hERG current change (%, negative = inhibition) at 1uM” value amounted to -1.03%.

As to `CC(C)c1ccc(NC(=O)c2ccc(NC3=NC4CS(=O)(=O)CC4S3)cc2)cc1` (stereo not drawn), the “hERG current change (%, negative = inhibition) at 1uM” value is listed as -0.0656%. Regarding `COc1ccc(CN(CC(=O)NC2CCCCC2)C(=O)CCCC(=O)Nc2ccccn2)cc1`, the “hERG current change (%, negative = inhibition) at 1uM” value stood at 9.4%. As to `C[C@H]1CN=C2N(CCNC(=O)CCC3CCCCC3)[C@H](Cc3ccc(O)cc3)CN21`, the “hERG current change (%, negative = inhibition) at 1uM” value was determined as 14.3%. As for `CCC(=O)N(CC)c1nc(-c2cc(OC)ccc2OC)cs1`, the “hERG current change (%, negative = inhibition) at 1uM” value was 12.9%. Consider `CCn1c(CNC(=O)c2ccc(OC)c(OC)c2)nnc1SCC(=O)Nc1ccc(OC)cc1`, for which the “hERG current change (%, negative = inhibition) at 1uM” value is recorded as 6.99%. As for `CCOc1ccc(NC(=O)CN(C)C(=O)c2c(C)noc2C)cc1OCC`, the “hERG current change (%, negative = inhibition) at 1uM” value was 9.87%. As to `Cc1occc1-c1nnc(SCC(=O)Nc2ccccc2)n1CCc1ccccc1`, the “hERG current change (%, negative = inhibition) at 1uM” value is recorded as -20.1%.

As to `C[C@H](OC(=O)n1ccnc1)[C@@H]1O[C@@]2(C)CCC[C@@H]1O2`, the “hERG current change (%, negative = inhibition) at 1uM” value is on record as 15.1%.

`CCOc1cccc(NC(=O)C2CC(=O)N(C)C(=Nc3cccc(F)c3)S2)c1` (stereo not drawn): the “hERG current change (%, negative = inhibition) at 1uM” value is reported as 9.17%. Consider `O=C(CCC(=O)OCc1cccc([N+](=O)[O-])c1)Nc1ccccc1Cl`, for which the “hERG current change (%, negative = inhibition) at 1uM” value was 2.86%. Turning to `OCC1(CCOc2ccccc2)CCN(Cc2ccc(OC(F)F)cc2)CC1`, the “hERG current change (%, negative = inhibition) at 1uM” value is reported as -87.1%.

Turning to `CCOc1ccc(NC(=O)N(CCC(C)C)C2CCN(C(C)=O)CC2)cc1`, the “hERG current change (%, negative = inhibition) at 1uM” value came out at 7.21%.

With `Nc1ccc(OCc2ccccc2)cc1`, the “hERG current change (%, negative = inhibition) at 1uM” value came to 10.7%. Regarding `C[C@@H](C(=O)OCC(=O)NCCc1ccc(S(N)(=O)=O)cc1)N1C(=O)C2CCCCC2C1=O` (stereo partly drawn), the “hERG current change (%, negative = inhibition) at 1uM” value was 12%. On to `N=c1c(C(=O)NC2CCCCC2)cc2c(=O)n3ccccc3nc2n1Cc1ccco1`, for which the “hERG current change (%, negative = inhibition) at 1uM” value is listed as -59.1%. The figure for `COc1ccc(C2c3ccc4ccccc4c3Oc3ncn(CCN(C)C)c(=N)c32)cc1` (stereo not drawn) is -40.1%; for `O=c1ccc(-c2nc3ccccc3n2Cc2ccc(Cl)cc2)c[nH]1` it is -50.5%. On to `O=C(CN1CCN(c2ccc(Cl)cc2)CC1)c1ccc2c(c1)OCO2`, for which the “hERG current change (%, negative = inhibition) at 1uM” value is 1.86%. In the case of `CC(=O)C1=C(NC(=O)c2ccc(F)cc2)CC2C1C2(C)C` (stereo not drawn), the “hERG current change (%, negative = inhibition) at 1uM” value is 9.7%. `COC(=O)c1sc(Nc2ccccc2)nc1C`: the “hERG current change (%, negative = inhibition) at 1uM” value was found to be 13.5%. As for `COc1ccc(OCCCC(=O)Nc2nc(C)c(C(C)=O)s2)cc1`, the “hERG current change (%, negative = inhibition) at 1uM” value is 10.2%. As for `Cc1cccc(N(CC(O)CN2CCOCC2)S(=O)(=O)c2ccccc2)c1` (stereo not drawn), the “hERG current change (%, negative = inhibition) at 1uM” value amounted to 11.2%. The figure for `CCOC(=O)CSc1nc2ccccc2c(=O)n1CC1COc2ccccc2O1` (stereo not drawn) is 6.59%; for `O=C(O)C(=O)O.c1ccc(CN2CCN(CCOCCOc3ccc4c(c3)CCC4)CC2)cc1` it is 11.6%; for `CCc1ccccc1NC(=O)CN1CCN(CC(=O)Nc2ccc(-c3ccccc3)cc2)CC1` it is -7.45%. Take `CCCOc1ccc(NC(=O)CC2C(=O)N(c3ccc(OCC)cc3)C(=S)N2C2CC2)cc1` (stereo not drawn): the “hERG current change (%, negative = inhibition) at 1uM” value is on record as -3.7%.

Consider `O=C(OCC(=O)N1CCCC1)c1ccc(S(=O)(=O)Nc2ccccc2)cc1`, for which the “hERG current change (%, negative = inhibition) at 1uM” value was -0.807%. As to `CCCCCOc1ccc(CSC2=NCCN2)cc1[N+](=O)[O-]`, the “hERG current change (%, negative = inhibition) at 1uM” value is -60%. As for `O=C(NCCN1CCN(C(=O)c2cc3ccccc3oc2=O)CC1)c1cc2ccccc2oc1=O`, the figure is -0.615%. As for `CCCCn1c(N)c(N(CCOC)C(=O)CN2CC=C(c3ccccc3)CC2)c(=O)[nH]c1=O`, the figure is 10.3%; as for `CC(C)OCCCn1c(=NC(=O)c2cccs2)c(C#N)cc2c(=O)n3ccccc3nc21`, -67.1%. Take `O=C(Nc1cc(=O)[nH]c2ncnn12)c1ccc(Cl)cc1Cl`: the “hERG current change (%, negative = inhibition) at 1uM” value was -2.66%.
